Data from ChEMBL document CHEMBL4513216, “Probing the Open Global Health Chemical Diversity Library for Multistage-Active Starting Points for Next-Generation Antimalarials” (ACS Infect Dis, 2020).
The campaign covered roughly 69,000 compounds. About 8,600 (12%) showed an effect of 50% or more. Many of the other results were omitted from the sample, so strong results are more common in it than they were.

Test system: Plasmodium berghei
Assay: Screen against P. berghei liver stage (PbLuc), transformed with Luciferase, at 10uM
Type: functional, HepG2
Conditions: tested at 10 uM

In order of falling INHIBITION:
1. CCC(C)CN1CCC(n2cc(C3CCCCC3)nn2)CC1 (stereo unspecified)  77.6%
2. CC(C)NC(=O)CCN1CCC(C(=O)c2cc(F)ccc2F)CC1  69.3%
3. CSC(C)CCN1CCC(n2cc(C3CCCCC3)nn2)CC1 (stereo unspecified)  67.7%
4. COc1cccc2c1OCC(C(=O)NCCc1nnc(C)s1)C2 (stereo unspecified)  65.6%
5. Cc1ccc(Cl)cc1-n1nnnc1C1(N2CCCC2)CCCCC1  63.9%
6. NCCN1CCC(c2nnc(Cn3ccnc3)n2C2CC2)CC1  62.3%
7. CCCC(C)CN1CCC(n2cc(C3CCCC3)nn2)CC1 (stereo unspecified)  61.1%
8. CCOCCN1CCC(C(=O)c2cc(F)ccc2F)CC1  60.5%
9. CCC(CC)CN1CCC(n2cc(C3CCCC3)nn2)CC1  60.4%
10. COc1cccc2c1OCC(NC(=O)NCCc1ccccn1)C2 (stereo unspecified)  59.1%
11. COc1cccc2c1OCC(Cc1cc(C(=O)N3CCCC3)ccn1)C2 (stereo unspecified)  57.2%
12. COCCCN1CCC(C(=O)c2cc(F)ccc2F)CC1  56.4%
13. OCc1ccc(CN2CCC(n3cc(C4CCCCC4)nn3)CC2)o1  48.8%
14. COC(=O)CCN1CCC(C(=O)c2cc(F)ccc2F)CC1  46.9%
15. CNC(=O)[C@@H]1C[C@H]2CN(Cc3nccs3)C[C@H]2N1C  46.6%
16. C=C(C)CN1CCC(n2cc(C3CCCC3)nn2)CC1  46.4%
17. COc1cccc2c1OCC(C(=O)NCCc1nnc(N)s1)C2 (stereo unspecified)  43.4%
18. Cc1nc(NCc2ccc(F)cc2)cc(C2CCCN2)n1 (stereo unspecified)  41.5%
19. COc1cccc2c1OCC(C(=O)NCCc1nc3c(s1)CCC3)C2 (stereo unspecified)  40.6%
20. NC(=O)NC(=O)CCN1CCC(C(=O)c2cc(F)ccc2F)CC1  40.5%
21. CN1CCN(c2cc(CNC(=O)c3ccc(Cl)o3)ccn2)CC1  38.45%
22. CC(C)(C)CN1CCC(c2nnc(Cn3ccnc3)n2C2CC2)CC1  38%
23. COc1cccc2c1OCC(Cc1cc(C(N)=O)ccn1)C2 (stereo unspecified)  38%
24. CC(C)c1nn(C)c(N(C)C)c1CNC1CCCOc2ccccc21 (stereo unspecified)  35.4%
25. CC(C)N1C[C@@H]2CN(C(=O)NCc3ccccc3)CCC[C@]2(C(=O)O)C1  34.6%
26. Cc1ccc(Cl)cc1-n1nnnc1C1(N2CCCC2)CCCC1  33%
27. COc1c(C)cnc(CSc2nnc(N3CCCC3)s2)c1C  32.9%
28. CCOC(=O)CN1CCC(C(=O)c2cc(F)ccc2F)CC1  32.6%
29. O=C(CCc1cncc(F)c1)NS(=O)(=O)c1ccc(F)cc1F  30.3%
30. Nc1nc(N)c2c(n1)OC1(CCN(C(=O)CC3CCCCN3)CC1)C2 (stereo unspecified)  26.95%
31. CN1CC(=O)N(c2cccc(F)c2)CC12CCN(Cc1ccsc1)C2 (stereo unspecified)  23.6%
32. CCc1nnc(CN2CCCCC2Cn2nc(C)nc2C)o1 (stereo unspecified)  22.3%
33. CN(C)c1ncc(-c2cncnc2)c(C2CNCCO2)n1 (stereo unspecified)  20.6%
34. COc1cccc2c1OCC(NC(=O)NCc1cccs1)C2 (stereo unspecified)  20.5%
35. NC(=O)CCN1CCC(C(=O)c2cc(F)ccc2F)CC1  18.2%
36. CCC(C)CN1CCC(n2cc(C3CCCC3)nn2)CC1 (stereo unspecified)  16.9%
37. CC(C)Nc1cc(N2CCC(n3cc(C4CCCC4)nn3)CC2)ncn1  16.1%
38. COc1cccc2c1OCC(NC(=O)NCCC(N)=O)C2 (stereo unspecified)  15.1%
39. CCCC(C)CN1CCC(n2cc(CCCO)nn2)CC1 (stereo unspecified)  13.7%
40. CN1CCC(c2nnc3n2CCN(S(=O)(=O)c2ccccc2Cl)C3)CC1  10.75%
41. CC(O)c1cn(C2CCN(C(=O)C3(C)CCCCC3)CC2)nn1 (stereo unspecified)  10.3%
42. CS(=O)(=O)N[C@@H]1CN(Cc2ccco2)C[C@@H]2CCCO[C@@H]21  5.96%
43. COCCN1CCC(C(=O)c2cc(F)ccc2F)CC1  5.03%
44. Cc1csc(NC(=O)CN2CCCC(Cn3nc(C)nc3C)C2)n1 (stereo unspecified)  0.4%
45. Clc1ccc2nncc(N3CCCCC3)c2c1  -0.991%
46. CNC(=O)c1ccnc(CC2COc3c(cccc3OC)C2)c1 (stereo unspecified)  -9.54%
47. CC(C)OCCN1CCC(C(=O)c2cc(F)ccc2F)CC1  -13.5%
48. O=C(COC1CCCC1)NCc1ccc(O)c(F)c1  -16.4%
49. COCc1nc(N(C)C)ncc1C(=O)Nc1ccc(Cl)cc1  -18.8%
50. O=C(Cn1ccc2ccc(Br)cc21)NCc1ccc(C(=O)O)cc1  -30.8%
51. O=c1ccc2c(n1Cc1ccncc1)CCN(Cc1ccoc1)CC2  -37.9%
52. CC(C)(CN1CCC2(CCCNC2)C1)N1CCOCC1 (stereo unspecified)  -41.8%
53. Cc1ccc(NC2CCN(C(=O)c3nccc4ccccc34)CC2)nn1  -45.9%
54. COc1ccc(-c2ccc(C(=O)N3CCOCC3CC(N)=O)o2)cc1 (stereo unspecified)  -71.5%
55. CSCCCN1CCC(c2nnc(Cn3ccnc3)n2C2CC2)CC1  -79.3%
56. CC(C)Cc1cn(C2CCN(C(C)CC3CC3)CC2)nn1 (stereo unspecified)  -129%
